Test results published in PubChem BioAssay AID680 (PCMD, 2007).
The campaign covered roughly 62,000 compounds. About 120 (0.19%) were called active. Cut-off read from the data, not from the text of the source: active = inhibition above about 20% (passing the limit was not always enough); inactive = the rest. The list comes from a sample in which actives are over-represented; it also holds similar structures and randomly drawn compounds.

What follows are compounds tested against Coagulation factor XI (Homo sapiens) (UniProt P03951) (assay: human factor XIa inhibition by mixtures – biochemical, 10-compound mixtures, primary screen (AID 680;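 note: each value is inhibition by a whole ten-compound pool holding the compound; 0% = enzyme with no mixture and 100% = wells lacking enzyme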)). Conditions: purified FXIa, fluorogenic substrate, pooled mixtures; at 5 µM; stronger effect = higher value.
Chain of Coagulation factor XI (Homo sapiens) (P03951 19-387 limits assumed): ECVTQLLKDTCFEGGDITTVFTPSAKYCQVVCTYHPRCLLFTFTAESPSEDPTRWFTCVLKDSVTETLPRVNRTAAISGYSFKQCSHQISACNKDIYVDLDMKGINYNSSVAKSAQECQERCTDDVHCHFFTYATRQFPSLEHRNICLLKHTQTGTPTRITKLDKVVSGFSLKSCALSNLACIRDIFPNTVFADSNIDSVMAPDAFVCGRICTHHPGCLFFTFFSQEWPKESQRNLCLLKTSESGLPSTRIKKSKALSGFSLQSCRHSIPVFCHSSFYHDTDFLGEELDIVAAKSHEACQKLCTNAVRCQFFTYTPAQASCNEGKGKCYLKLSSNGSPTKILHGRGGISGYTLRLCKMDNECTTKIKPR
Chain of Coagulation factor XI (Homo sapiens) (P03951 388-625 limits assumed): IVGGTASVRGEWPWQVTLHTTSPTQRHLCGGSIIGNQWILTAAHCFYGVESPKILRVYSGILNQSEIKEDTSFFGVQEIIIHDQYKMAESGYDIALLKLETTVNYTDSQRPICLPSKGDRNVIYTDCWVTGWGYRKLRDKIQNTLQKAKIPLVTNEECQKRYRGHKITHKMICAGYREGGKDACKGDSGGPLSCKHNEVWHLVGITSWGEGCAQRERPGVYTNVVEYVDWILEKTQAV

inhibition, inactive:
CCc1ccccc1NC1c2ccccc2C(=O)N1c1cccnc1 (configuration not stated) -0.145%
COc1cccc(NC(=O)CN(C)S(=O)(=O)c2ccc(C)cc2)c1 -2.5%
O=S(=O)(c1cccc(-c2nnc(SC(F)F)n2-c2ccccc2)c1)N1CCCCC1 6.38%
COc1ccc(CCNS(=O)(=O)c2ccc(C(=O)NCc3ccco3)cc2)cc1OC 2.31%
COC(=O)CN(c1cccc(C(C)=O)c1)S(C)(=O)=O 2.59%
CN(Cc1ccccc1)Cc1ccccc1F 11%
O=C(CN1CCN(c2ccccc2F)CC1)c1ccc2c(c1)OCO2 4.78%
Cc1ccc(S(=O)(=O)N2CCC(C(=O)OCC(=O)N3CC(=O)Nc4ccccc43)CC2)cc1 -8.9%
COc1ccc(CCNC(=O)CSc2nnc(CNC(=O)c3cccs3)o2)cc1OC 4.31%
Cc1c2cn[nH]c(=O)c2c(C)n1Cc1ccc(F)cc1 3.31%
Cc1cccc2c1N(CC(=O)OC(C)C)C(=O)C2=O 1.41%
Cn1c(NC(=O)c2ccco2)c(-c2ccccc2Cl)c(=O)c2ccccc21 7.49%
COc1cccc(-n2cc3c(c2-c2ccccc2)c(=O)n(C)c(=O)n3C)c1 3.95%
CCC(C)Sc1nnc(-c2c[nH]c3ccccc23)n1CCOC (configuration not stated) 4.33%
Fc1ccc(-c2nnc(CSc3nnc(-c4ccc5c(c4)OCO5)o3)o2)cc1 0.485%
Cn1c(-c2ccc(F)cc2)cnc1SCC(=O)NCc1ccco1 -1.83%
Cc1cccc(NC(=O)CSC(N)=O)c1C 4.87%
COc1cc2cc(CN(CCN3CCCC3)C(=O)Nc3ccccc3Cl)c(=O)[nH]c2cc1OC 2.35%
COc1ccccc1-c1cc(C(=O)N2CCCCC2)no1 3.06%
CC1(C)Oc2ccc(C(=O)N3CCOCC3)cc2N(CC(=O)Nc2ccccc2)C1=O 7.31%
C=CCNC(=O)C12CC3CC(C1)CC(C(=O)NCC=C)(C3)C2 4.77%
COC(=O)CCNc1ccc2c(c1)OCCO2 -1.79%
N#Cc1nc(Cc2cccc3ccccc23)oc1NCc1ccc2c(c1)OCO2 3.7%
Cc1cc(C)c2c(n1)nn1c(-n3ccnc3)cc(C)nc21 4.82%
CN1CCN(c2cc(=O)n(-c3ccc(Cl)cc3)c(=O)[nH]2)CC1 -10.3%
CSc1ccc(S(=O)(=O)NCc2ccc(Cl)cc2)cc1 7.5%
Cc1nc2nc[nH]n2c(=O)c1NC(=O)c1cccc(OCC(C)C)c1 8.27%
Cc1cc(C)cc(N(CC(=O)NCC2CCCO2)S(=O)(=O)c2c(C)noc2C)c1 (configuration not stated) 12.7%
CC(C)(C)Oc1ncc(Br)c(OC(C)(C)C)n1 -2.49%
COC(=O)c1c(NC(=O)c2cccs2)sc2c1CCCC2 5.01%
Cc1ccc(S(=O)(=O)C(C#N)c2nc3ccccc3nc2N2CCCC2)cc1C (configuration not stated) -0.215%
Fc1ccccc1OCCSc1nc2ccccc2o1 5.06%
CC1Cc2ccccc2N1C(=O)Cn1cnc2ccccc2c1=O (configuration not stated) 3.86%
CCOC(=O)CSc1nnc(CNC(=O)Cc2ccccc2)n1-c1ccccc1OC 13.1%
COc1ccc(Cn2c(=O)sc3ccccc32)cc1OC -0.795%
COc1ccc(CCN2CNc3c(c(=O)n(C)c(=O)n3C)C2)cc1OC 10.4%
CC(C)(C)c1csc(NC2=NS(=O)(=O)c3ccccc32)n1 0.915%
O=C1OC(NC(=O)c2ccccc2)C(N2CCOCC2)=C1Cl (configuration not stated) 1.5%
CN(C)CCCNC(=O)c1ccc2[nH]c3ccccc3c2c1 3.52%
NC(=O)COc1ccc2c3c(c(=O)oc2c1)CCCCC3 -3.05%
COC(=O)C1=C(C)N(C)C(C)=C(C(=O)OC)C1c1cccc(Br)c1 4.43%
Cc1ccccc1Cn1c(=O)[nH]c2ccccc21 4.81%
CCOC(=O)Cn1c(=O)oc2cc(S(=O)(=O)NCC3CCCO3)ccc21 (configuration not stated) 5.99%
CC(C)c1ccc(NC(=O)NC2CCCCC2)cc1 -11.2%
Cc1ccc(S(=O)(=O)N2CCCC2C(=O)NCc2ccco2)cc1 (configuration not stated) 3.07%
CCOC(=O)C(CC)Sc1ncnc2c1nnn2-c1ccc(F)cc1 (configuration not stated) 14%
Cc1cc(C)c(C#N)c(SCc2[nH]nc3c2C(c2ccccc2)C(C#N)=C(N)O3)n1 (configuration not stated) 1.67%
